Experimental data taken from PubChem BioAssay (NCI).
This is part of a sample that, as a whole, favours compounds with a hit. Of some 79,000 tested, about 15% had one in any assay. Unmarked numbers belong to inactive results. Calls of active or inactive are those of the source. Cut-off read from the data, not from the text of the source: active = growth inhibition above about 70%; inactive = the rest.

Experiments:
[1] = NCI Yeast Anticancer Drug Screen. Data for the rad50 strain (AID 155);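 note: 0% = growth of vehicle-only cultures of the same strain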; settings: S. cerevisiae rad50 strain growth inhibition, hits give high values
Method in brief: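 DNA repair mutant yeast, compound exposure, growth read-out; inhibition is taken relative to vehicle.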

[2] = NCI Yeast Anticancer Drug Screen. Data for the mec2-1 strain (AID 157); settings: S. cerevisiae mec2-1 strain, hits give high values
Method in brief: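 Mutant yeast (mec2-1) grown with compound; growth inhibition relative to vehicle control reported.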

[3] = NCI Yeast Anticancer Drug Screen. Data for the sgs1 mgt1 strain (AID 161);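 note: 0% = growth of cultures given vehicle only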; settings: S. cerevisiae sgs1 mgt1 strain, hits give high values
Method in brief: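 Compounds are added to genetically altered yeast, and growth is compared with cultures given vehicle alone to give percent inhibition.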

[4] = NCI Yeast Anticancer Drug Screen. Data for the cln2 rad14 strain (AID 165);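 note: 0% = growth equal to vehicle treated cultures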; settings: S. cerevisiae cln2 rad14 strain, hits give high values
Method in brief: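 Readout is yeast growth inhibition versus vehicle-treated controls, using a strain with cln2 and rad14 alterations exposed to compound.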

[5] = NCI Yeast Anticancer Drug Screen. Data for the bub3 strain (AID 167); settings: S. cerevisiae bub3 mutant strain, hits give high values
Method in brief: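 In this screen, a yeast mutant lacking normal mitotic checkpoint function is challenged with compound. Relative growth versus vehicle gives the inhibition value.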

[6] = NCI Yeast Anticancer Drug Screen. Data for the mlh1 rad18 strain (AID 175); settings: S. cerevisiae mlh1 rad18 strain growth inhibition, hits give high values
Method in brief: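 Genetically defined yeast (DNA repair-deficient) exposed to compounds; growth inhibition determined relative to vehicle.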

[7] = at 5.0 µM (retest, dose inferred, filed as 0.5)
[8] = at 50.0 µM (retest, dose inferred, filed as 5.0)

Row | SMILES | growth inhibition [1, 7] | growth inhibition [1, 8] | growth inhibition ([1]; at 50.0 µM) | growth inhibition [2, 7] | growth inhibition [2, 8] | growth inhibition ([2]; at 50.0 µM) | growth inhibition [3, 7] | growth inhibition [3, 8] | growth inhibition ([3]; at 50.0 µM) | growth inhibition [4, 7] | growth inhibition [4, 8] | growth inhibition ([4]; at 50.0 µM) | growth inhibition [5, 7] | growth inhibition [5, 8] | growth inhibition ([5]; at 50.0 µM) | growth inhibition [6, 7] | growth inhibition [6, 8] | growth inhibition ([6]; at 50.0 µM)
1 | O=C(CN1CCOCC1)Nc1nc(-c2ccc(Cl)cc2)cs1 | 66% | 94% (active) | 79.6% (active) | 49% | 97% (active) | 53.8% | 60% | 99% (active) | 86.4% (active) | 46% | 90% (active) | 62% | 65% | 67% | 77.6% (active) | 76% (active) | 99% (active) | 85% (active)
2 | CC(=O)Oc1ccc(C)c(C(C)C(Cl)(Cl)Cl)c1 (configuration not stated) | 0% | 30% | 65% | -5% | 50% | 42.8% | 12% | 26% | 58.3% | 8% | 13% | 52.5% | -6% | 4% | 60% | 0% | 27% | 81.2% (active)
3 | COC1=CC(=O)C(O)=C/C1=C\C=C\c1ccccc1 | 67% | 97% (active) | 95% (active) | 59% | 99% (active) | 97% (active) | 84% (active) | 99% (active) | 97% (active) | 50% | 99% (active) | 95.3% (active) | 36% | 98% (active) | 96.6% (active) | 83% (active) | 99% (active) | 96.8% (active)
4 | O=[N+]([O-])c1cccn2nc(C3OC(CO)C(O)C3O)nc12 (configuration not stated) | 3% | 13% | -11.2% | -3% | -2% | -4.8% | 0% | 7% | -14.7% | 3% | -4% | 34.4% | 0% | -1% | -11.4% | -2% | 3% | -4.65%
5 | O=c1c2ccccc2sc2c([N+](=O)[O-])ccc(NCCNCCO)c12 | 57% | 98% (active) | 87.2% (active) | 35% | 99% (active) | 92.1% (active) | 18% | 98% (active) | 86.7% (active) | 25% | 98% (active) | 87.2% (active) | 21% | 99% (active) | 88.5% (active) | 35% | 98% (active) | 83.3% (active)
6 | O=S(=O)(c1cc(Br)ccc1O)c1cc(Br)ccc1O | 94% (active) | 99% (active) | 99.8% (active) | 99% (active) | 100% (active) | 99.8% (active) | 89% (active) | 99% (active) | 99.8% (active) | 99% (active) | 100% (active) | 99.5% (active) | 99% (active) | 100% (active) | 99.7% (active) | 98% (active) | 99% (active) | 99.5% (active)
7 | CC(NNC(=S)N1CCCC1)c1ccc2ccccc2n1 (configuration not stated) | 24% | 96% (active) | 98% (active) | 6% | 96% (active) | 98.2% (active) | 22% | 96% (active) | 98% (active) | 4% | 95% (active) | 97% (active) | 7% | 97% (active) | 98.2% (active) | 15% | 98% (active) | 96.4% (active)
8 | O=C(CNc1ccc(Cl)cc1)Nn1c(-c2ccccc2)nc2ccccc2c1=O | 8% | 29% | 64.7% | -9% | 42% | 56.6% | 10% | 30% | 79% (active) | 11% | 32% | 45.2% | -7% | 31% | 62.1% | 4% | 51% | 81.3% (active)
9 | CS/C(=N\C(=S)N(C)C)N(c1ccccc1)c1nc(=[N+](C)C)ss1 | 27% | 98% (active) | 98.5% (active) | 13% | 67% | 99.5% (active) | 38% | 98% (active) | 97.9% (active) | 1% | 99% (active) | 86.1% (active) | 27% | 97% (active) | 98.8% (active) | 22% | 98% (active) | 98.7% (active)
10 | C=C(Br)CN(CC(=C)Br)C(C)=O | 17% | 21% | -11.7% | 17% | 14% | -11.1% | 25% | 16% | -2.5% | 15% | 24% | -45.4% | 14% | 10% | -1.4% | 22% | 21% | -53.9%
11 | COc1ccc(C(=O)C2C(=O)C(=O)OC2C2OC(=O)C(=O)C2C(=O)c2ccc(OC)cc2)cc1 (configuration not stated) | -1% | 2% | -9.6% | -3% | -3% | -7.3% | 0% | 2% | -8.2% | -4% | 1% | -15.3% | 0% | -5% | 3.05% | 0% | -1% | -15.7%
12 | CCN(CC)CCC(=O)/C=C/c1ccc(C)cc1 | 4% | 97% (active) | 57.4% | 9% | 99% (active) | 10.9% | 4% | 99% (active) | 18.6% | 3% | 97% (active) | 50% | 7% | 99% (active) | 15.1% | 6% | 99% (active) | 24.1%
13 | COc1ccc(C2COc3c(ccc(O)c3O)C2)cc1 (configuration not stated) | 1% | 99% (active) | 93.3% (active) | 9% | 99% (active) | 97.3% (active) | -2% | 97% (active) | 94.7% (active) | 11% | 98% (active) | 89.2% (active) | 11% | 98% (active) | 81.4% (active) | 1% | 98% (active) | 96.8% (active)
14 | O=C(CBr)N1c2ccccc2S(=O)(=O)c2ccc3ccccc3c21 | 36% | 97% (active) | 79.5% (active) | 49% | 98% (active) | 87% (active) | 66% | 98% (active) | 81.2% (active) | 36% | 96% (active) | 64.5% | 79% (active) | 97% (active) | 76.5% (active) | 79% (active) | 97% (active) | 89.8% (active)
15 | CC[C@@H]1O[C@@H]([C@@H]2CC[C@](O)([C@]3(C)CC[C@@H]([C@@H](C)[C@@]4(O)CC[C@H](C)[C@@H](C[C@@]5(O)O[C@@H]([C@@H](C)[C@H](O)C[C@H]6CC[C@H](C)[C@@H]([C@@H](C)C(=O)O)O6)CC[C@@H]5C)O4)O3)O2)CC[C@@]1(C)O | 10% | 90% (active) | 88.4% (active) | 34% | 94% (active) | 90.2% (active) | -9% | 92% (active) | 89.2% (active) | 58% | 92% (active) | 88.2% (active) | -14% | 93% (active) | 87.2% (active) | -18% | 93% (active) | 87.7% (active)
16 | c1ccc(COc2ccc(C[P+](c3ccccc3)(c3ccccc3)c3ccccc3)cc2)cc1 | 97% (active) | 100% (active) | 99.3% (active) | 98% (active) | 100% (active) | 99.5% (active) | 99% (active) | 100% (active) | 99.7% (active) | 98% (active) | 98% (active) | 99.6% (active) | 99% (active) | 99% (active) | 99.5% (active) | 99% (active) | 99% (active) | 99.3% (active)
17 | O=C1C=CC(=O)N1c1ccc(-c2ccc(N3C(=O)C=CC3=O)cc2)cc1 | 41% | 68% | 48.3% | 56% | 87% (active) | 35.6% | 60% | 82% (active) | 60.6% | 18% | 57% | 27.1% | 33% | 80% (active) | 46% | 58% | 79% (active) | 57.5%
18 | COc1ccccc1NC(=O)CC(=O)N1N=C(c2ccccc2)C(N=Nc2ccc(Cl)cc2)C1=O (configuration not stated) | 20% | 20% | -5.1% | 21% | 21% | 0.6% | 25% | 25% | -2% | 12% | 12% | -41.2% | 15% | 15% | 1% | 6% | 6% | -8.05%
19 | COc1cccc(OC)c1C(=O)/C=C/c1ccccc1 | -3% | 62% | 66.7% | -1% | 66% | 45% | 1% | 62% | 69.9% | -7% | 47% | 55.4% | -5% | 70% (active) | 50.9% | 1% | 71% (active) | 79.1% (active)
